JMJD2A Tudor inh: inhibitors of human JMJD2A Tudor domain | O75164 | AID 504339 | AlphaScreen JMJD2A-Tudor / H3K4me3 peptide binding | Potency, µM (series often up to 114 µM), inactives show top-dose activity change, negative = inhibition, hits mostly inhibitors | 4.4% of 390,000 active; note: potency is the fitted concentration of half-maximal effect; % is set by controls: 0 for no effect and ±100 for the full control effect; nearly all actives have a fitted effect of over 50% in size
HP1b chromo inh: inhibitors of HP1-beta chromodomain binding to methylated histone tails. P83916. AlphaScreen HP1-beta / biotin-H3K9me3 peptide binding. Potency, µM (titrated, usually from 114 µM), for the others: at the highest dose activity change, negative = inhibition, hits mostly inhibitors. 0.56% of 390,000 active. AID 540317; note: potency is the fitted concentration of half-maximal effect; nearly all actives have a fitted effect of over 70% in size
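HP1-beta protein (50 nM final) preincubated 30 min at room temperature with biotinylated H3(1-18)K9me3 peptide (50 nM) in PBS pH 7.4, 0.01% Tween-20, then compound added for 30 min. AlphaScreen streptavidin donor/nickel chelate acceptor beads (10 ug/mL final), 30 min dark, luminescence read.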
BAZ2B block: BAZ2B (human) inhibition; Potency, µM (highest dose often 114 µM), for inactives: at the top dose activity change, negative = inhibition, usual class: inhibitors; AlphaScreen BAZ2B-H3K14Ac peptide displacement; AID 504333; Q9UIF8; 4.4% of 360,000 active; note: potency is the fitted concentration of half-maximal effect; % is set by controls: 0 for no effect and ±100 for the full control effect; nearly all actives have a fitted effect of over 60% in size
Target sequence (Q9UIF8 whole entry, looked up): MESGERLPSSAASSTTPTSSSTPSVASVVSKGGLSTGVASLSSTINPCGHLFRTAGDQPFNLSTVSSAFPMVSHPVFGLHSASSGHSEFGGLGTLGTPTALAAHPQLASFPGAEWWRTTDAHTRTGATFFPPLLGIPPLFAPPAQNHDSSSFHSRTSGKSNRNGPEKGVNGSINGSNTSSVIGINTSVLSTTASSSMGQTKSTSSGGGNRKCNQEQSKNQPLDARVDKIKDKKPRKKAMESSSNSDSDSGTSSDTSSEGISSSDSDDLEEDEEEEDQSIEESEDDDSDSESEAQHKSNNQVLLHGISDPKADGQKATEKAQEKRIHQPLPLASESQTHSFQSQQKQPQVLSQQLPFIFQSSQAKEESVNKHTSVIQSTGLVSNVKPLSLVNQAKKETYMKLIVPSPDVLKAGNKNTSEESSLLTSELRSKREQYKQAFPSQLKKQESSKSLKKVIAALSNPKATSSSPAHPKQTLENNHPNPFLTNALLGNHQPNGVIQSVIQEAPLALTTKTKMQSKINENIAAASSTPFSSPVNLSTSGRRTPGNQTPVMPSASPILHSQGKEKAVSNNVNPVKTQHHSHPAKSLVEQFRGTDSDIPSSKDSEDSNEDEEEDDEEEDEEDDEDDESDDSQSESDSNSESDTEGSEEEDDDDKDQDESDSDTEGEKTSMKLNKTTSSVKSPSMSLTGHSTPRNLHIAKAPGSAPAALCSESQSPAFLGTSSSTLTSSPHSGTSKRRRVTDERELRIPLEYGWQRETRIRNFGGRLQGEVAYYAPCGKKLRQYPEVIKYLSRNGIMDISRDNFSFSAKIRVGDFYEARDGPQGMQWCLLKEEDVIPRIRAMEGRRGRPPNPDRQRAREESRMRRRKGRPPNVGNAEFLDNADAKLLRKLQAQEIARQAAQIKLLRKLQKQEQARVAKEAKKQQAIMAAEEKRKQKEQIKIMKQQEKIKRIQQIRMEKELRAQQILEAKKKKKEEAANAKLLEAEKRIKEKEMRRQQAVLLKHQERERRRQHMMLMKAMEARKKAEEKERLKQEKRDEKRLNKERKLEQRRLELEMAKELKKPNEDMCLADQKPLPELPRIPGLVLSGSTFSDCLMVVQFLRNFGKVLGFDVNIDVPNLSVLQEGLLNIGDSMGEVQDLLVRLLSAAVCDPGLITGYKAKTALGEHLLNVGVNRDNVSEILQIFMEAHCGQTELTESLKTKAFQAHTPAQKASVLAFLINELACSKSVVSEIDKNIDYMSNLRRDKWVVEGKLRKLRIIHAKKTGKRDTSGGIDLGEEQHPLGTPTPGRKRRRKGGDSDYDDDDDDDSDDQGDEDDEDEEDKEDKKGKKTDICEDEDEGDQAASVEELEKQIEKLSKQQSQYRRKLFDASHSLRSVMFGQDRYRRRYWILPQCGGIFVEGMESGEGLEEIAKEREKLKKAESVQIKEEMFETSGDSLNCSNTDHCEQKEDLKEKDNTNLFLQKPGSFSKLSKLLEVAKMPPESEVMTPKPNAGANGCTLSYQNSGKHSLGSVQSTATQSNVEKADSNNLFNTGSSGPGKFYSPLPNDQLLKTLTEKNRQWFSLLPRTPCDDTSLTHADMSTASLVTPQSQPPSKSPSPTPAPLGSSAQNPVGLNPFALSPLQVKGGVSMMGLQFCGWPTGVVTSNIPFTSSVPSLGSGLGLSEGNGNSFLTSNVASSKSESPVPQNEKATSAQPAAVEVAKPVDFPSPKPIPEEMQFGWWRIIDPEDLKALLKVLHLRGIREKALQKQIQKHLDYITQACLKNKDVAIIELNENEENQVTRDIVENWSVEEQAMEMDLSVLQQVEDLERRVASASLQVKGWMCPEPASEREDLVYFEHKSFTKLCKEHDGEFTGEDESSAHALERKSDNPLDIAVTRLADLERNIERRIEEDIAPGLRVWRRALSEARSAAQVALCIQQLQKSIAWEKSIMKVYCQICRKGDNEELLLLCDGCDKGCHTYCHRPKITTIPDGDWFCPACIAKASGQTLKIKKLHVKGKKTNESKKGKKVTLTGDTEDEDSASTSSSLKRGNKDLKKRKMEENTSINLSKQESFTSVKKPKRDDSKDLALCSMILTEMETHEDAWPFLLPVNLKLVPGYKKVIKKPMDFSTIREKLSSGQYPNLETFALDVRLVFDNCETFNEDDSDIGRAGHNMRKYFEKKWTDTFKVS
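AlphaScreen displacement: compounds (up to 110uM) incubated 30 min at room temperature with a preformed 50 nM BAZ2B/50 nM biotinylated H3K14Ac peptide complex in PBS pH 7.4 with Tween-20. Donor and acceptor beads at 10 ug/mL final added, 20 min light-protected before reading.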
PI5P4Ka inh: blocks human PI5P4K alpha kinase activity. P48426. PI5P4Kalpha enzyme, ADP-Glo luminescence, 60 min; stronger effect = lower value. max response, %. 1.2% of 330,000 active. AID 652105; active = max response of -50% or lower; inconclusive = between -30% and -50%; inactive = -30% or higher; note: value at the top dose of about 77 µM; % is set by controls: 0 for no effect and ±100 for the full control effect
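Single end-point luminescence (ADP-Glo) quantified ADP from PI5P4Kalpha turnover; ATP 5 microM final, 1 h at RT, 0.1% CHAPS and 0.28 mM EGTA in HEPES pH 7.4.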
L3MBTL1 inh: L3MBTL1 (human) inhibition | 0.66% of 230,000 active | Q9Y468 | AID 485360 | AlphaScreen L3MBTL1–H3K9me1 peptide binding | Potency, µM (highest dose often 57.1 µM), for the others: at the top dose activity, negative = inhibition, usual class: inhibitors; note: potency is the fitted concentration of half-maximal effect; % is set by controls: 0 for no effect and ±100 for the full control effect; nearly all actives have a fitted effect of over 60% in size
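AlphaScreen assay: L3MBTL1 (50 nM final) was preincubated 30 min at room temperature with biotinylated H3(1-15)K9me1 peptide (75 nM final), then 30 min with library compounds; streptavidin donor and nickel chelate acceptor beads (10 ug/mL final) added, 30 min dark.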
G9a inh: inhibitors of human histone lysine methyltransferase G9a | G9a H3K9 monomethylation, AlphaScreen, 2 h | Potency, µM (titrated, usually from 102 µM), for inactives: at the top dose activity, negative = inhibition, usual class: inhibitors | AID 504332 | Q96KQ7 | 8.8% of 350,000 active; note: potency is the fitted concentration of half-maximal effect; % is set by controls: 0 for no effect and ±100 for the full control effect; nearly all actives have a fitted effect of over 75% in size
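Enzyme 20 nM + cpd, 15 min RT; add b-H3K9 pep 500 nM / SAM 20 uM; 2 h RT; anti-H3K9me1 Ab 0.5 ug/mL + SA donor / anti-rabbit acceptor beads 20 ug/mL each, 10 min; AlphaScreen read.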
Active calls of the source: *; ? = inconclusive; nt = no result given; [ ] = remark or other dose. The list is not random: actives were taken first. Their share in the collection is about 11%. Unless noted, calls come from the whole dose curve; as a rule, active = well fitted inhibition curve with a large enough effect; inconclusive = small, poorly fitted or top-dose-only effect; inactive = no such curve, though single readings can be large or run the other way.

SMILES | JMJD2A Tudor inh | HP1b chromo inh | BAZ2B block | PI5P4Ka inh | L3MBTL1 inh | G9a inh
Cc1ccnc2c1ccc1c(C)ccnc12 | 7.1µM* | 48% | 4.5µM* | 4 | -86% | ?
COc1ccc(NS(=O)(=O)c2ccc3c(c2)[C@H]2C=CC[C@H]2[C@@H](c2ccc(C(=O)O)cc2)N3)cc1 | 45µM* | 35µM* | 40µM* | -65* | nt | 25µM*
Cc1c(Cl)cccc1-c1ccc(CNCCSc2nnnn2-c2ccccc2)o1 | 3% | 3% | ? | nt | nt | -33%[59 µM]
CSc1nc(NCc2ccco2)c2sc3nc(C(C)C)c4c(c3c2n1)CC(C)(C)OC4 | -20% | 8% | -3% | -1 | 2% | ?
CCOC(=O)c1[nH]c2ccc(F)cc2c1NC(=O)c1ccccc1C(=O)O | -13% | 52% | -12% | 0 | nt | 14µM*
COc1cc(C(=O)N/N=C/c2ccc(OC)c(CN3CCN(c4ccc(F)cc4)CC3)c2)ccc1O | 45µM* | -14% | -70% | 0 | nt | ?
COc1cc(C2CC(=O)Nc3c2c(=O)[nH]c2nc4ccccc4n32)ccc1O (stereo not given) | -15% | -1% | -25% | nt | nt | 1%[59 µM]
CC(=O)Nc1cccc(NC(=O)Cc2cccs2)c1 | -25% | 20% | ? | ? | -7% | 79µM*
Cc1ccn2c(c1)nc(=S)n2C(=O)c1ccco1 | nt | nt | -2% | nt | 5% | 10µM*
CC(C)CN(C(=O)c1cccc([N+](=O)[O-])c1)c1c(N)n(CC(C)C)c(=O)[nH]c1=O | 6% | 37% | 23% | -5 | nt | 50µM*
CCn1cc(C(=O)NCc2ccccc2OC)c(=O)c2cc(S(=O)(=O)N3CCCCC3)ccc21 | -33% | 27% | nt | nt | nt | -5%[59 µM]
CN(Cc1ccco1)c1ncnc2ccc(-c3ccc4c(c3)OCCO4)cc12 | nt | nt | -30% | nt | -5% | 2%[12.7 µM]
O=C(N/N=C/c1ccc(O)cc1O)/C(=C/c1ccccc1)CCO | 79µM* | 12% | -39% | -5 | -8% | 46%[59 µM]
Cc1cccc(N2CCN(C(=O)CCS(=O)(=O)c3ccc(Br)cc3)CC2C)c1 (stereo not given) | ? | 28µM* | 32µM* | -19 | nt | 25µM*
O=S1(=O)CCC(NCC2CCCO2)C1 (stereo not given) | -20% | 25% | -31% | 0 | -1% | 50µM*
COc1ccc(NCc2nc3ccccc3n2CCOc2ccccc2C)cc1 | 20µM* | ? | 13µM* | nt | nt | ?
COc1ccc(-n2nc3c(c2NC(=O)C2CC2)CS(=O)C3)cc1 (stereo not given) | -5% | 30% | 2% | -1 | -4% | -1%
COc1ccc(-c2cc(C(F)(F)F)nc(SCC(=O)Nc3sc4c(c3C#N)CCC4)n2)cc1 | -29% | -25% | 9% | nt | ? | 11µM*
COc1ccc(Cn2nnnc2C(CC(C)C)N2CCC(C(N)=O)CC2)cc1 (stereo not given) | -4% | 38% | -4% | 2 | -4% | nt
CCN(CC)c1ccc(N=C2C(=O)Nc3ccccc32)cc1 | 16µM* | ? | 11µM* | ? | nt | 6.3µM*
O=c1oc2cc([N+](=O)[O-])ccc2nc1/C=C(O)/C=C/c1ccccc1 | nt | nt | 50µM* | nt | nt | 35µM*
CCNc1ncc2nc(-c3cccs3)c(=O)n(Cc3ccc(F)cc3)c2n1 | nt | nt | nt | nt | nt | -3%[0.501 µM]
Cc1onc(-c2ccccc2)c1C(=O)Nc1sc2c(c1C#N)CCC2 | 50µM* | ? | ? | nt | ? | ?
Cc1ccc(CN2C(=O)C(C)Nc3ncnc(N4CCN(c5ccccn5)CC4)c32)cc1 (stereo not given) | 79µM* | 10% | ? | -7 | -8% | -3%[2.33 µM]
CCc1ccc(C2c3c(-c4ccccc4O)n[nH]c3C(=O)N2Cc2ccncc2)cc1 (stereo not given) | -17% | 33% | -17% | nt | nt | 6%[59 µM]
SMILES | JMJD2A Tudor inh | HP1b chromo inh | BAZ2B block | PI5P4Ka inh | L3MBTL1 inh | G9a inh
Cc1cccc(C(=O)N2CCc3cc(CNS(=O)(=O)c4ccc(Cl)s4)ccc32)c1 | 0% | 30%[57 µM] | 4% | nt | nt | 5%[59 µM]
Cc1nnc(NCCc2ccccc2)[nH]c1=O | -13% | 9% | 2% | nt | 3% | 30%
Cc1cccc(NS(=O)(=O)c2cccs2)c1 | -28% | 18% | -2% | nt | nt | -8%[12.7 µM]
CCOC(=O)c1c(C)[nH]c(C)c1C(=O)COC(=O)c1cc(OC)cc(OC)c1 | ? | -24% | ? | 3 | -13%[11.4 µM] | ?
CSc1ccc2nnc(-c3ccc(C)cc3)n2n1 | -20%[57.1 µM] | 20%[57 µM] | nt | nt | nt | nt
COc1ccc(CN(C(=O)c2ccc(-c3ccccc3)[nH]2)C(C(=O)NC(C)(C)C)c2ccncc2)cc1 (stereo not given) | 40µM* | -10% | ? | 12 | nt | ?
COc1ccccc1CN1CCC2(CCNCC2)CC1 | nt | nt | nt | nt | nt | -1%[12.7 µM]
Cc1ccc(NC(=O)CN2C(=O)C(C)(C)c3cc(S(=O)(=O)N4CCCCC4)ccc32)c(Br)c1 | -18% | 26%[57 µM] | -2% | nt | nt | -4%[59 µM]
CC(=O)Nc1ccc(NC(=O)C(C)OC(=O)CCC2CCCC2)cc1 (stereo not given) | -10% | 13% | 3% | -1 | 8% | 35µM*
COc1cccc(/C=C2\SC(=S)N(CCCC(=O)N3CCCCC3CCO)C2=O)c1 (stereo not given) | 20µM* | -36%[57 µM] | 25µM* | 2 | nt | ?
Cc1ccc(NC(=O)Cn2c(O)c(N=NC(=O)c3cc([N+](=O)[O-])ccc3O)c3ccccc32)cc1 | nt | nt | ? | nt | 2% | nt
CCc1ccc(OCC(=O)Nc2c(C(=O)c3ccc(Br)cc3)oc3ccccc23)cc1 | 8% | 44% | 3% | nt | nt | 9%[59 µM]
CC(=O)Nc1ccc(-c2nnc(SCC(=O)c3ccc([N+](=O)[O-])cc3)o2)cc1 | -3% | 31% | -16% | nt | nt | 6%[59 µM]
CCc1nn(CC(=O)N2CCCCC2)c(=O)c2cc3sc(C)cc3n12 | 1% | 20% | -3% | nt | nt | -10%[59 µM]
COc1cc(OC)cc(C(=O)NCCc2csc(-c3ccc(C(F)(F)F)cc3)n2)c1 | -15% | 21%[57 µM] | 4% | nt | nt | 9%[59 µM]
Cn1c(=O)c(-c2cccc(Cl)c2)nc2cncnc21 | nt | nt | nt | nt | nt | 8%[12.7 µM]
COc1ccc(N2CCN(CCCNC(=O)c3nnc(Cc4ccccc4Cl)o3)CC2)cc1 | 50µM* | ? | 35µM* | nt | nt | 13µM*
CCOc1ccc(/C=C/C2=Cc3c(sc(NC(=O)CSc4n[nH]c(N)n4)c3C#N)C(C)(C)C2)cc1 | ? | -30% | 40µM* | nt | -9% | ?
COC1=C(Nc2ccccc2)C(=O)C(OC)=C(Nc2ccccc2)C1=O | -17% | 20%[57 µM] | nt | 6 | nt | nt

Source: PubChem (National Center for Advancing Translational Sciences (NCATS))
